SMILES strings stand for the structures. The whole screen tested about 1,100 compounds, of which about 390 (35%) were called active. Another 30% or so got no clear call; they are omitted. The list shows a part of the results. Values without a mark were called inactive. Calls come from the whole dose curve; as a rule, active = well fitted inhibition curve with a large enough effect; inconclusive = small, poorly fitted or top-dose-only effect; inactive = flat fitted curve, though single readings scatter.
% is set by controls: 0 for no effect and ±100 for the full control effect; potency is the fitted concentration of half-maximal effect.

This assay addresses Luciferin 4-monooxygenase (Photinus pyralis) (UniProt P08659). The assay can be described thus: qHTS of Nrf2 Activators: Hit Validation in Secondary FLuc Assay. Note: nearly all actives have a fitted effect of over 65% in size. The following applies: firefly luciferase inhibition counter-screen, luminescence; series mostly up to 57.5 µM; activity, negative = inhibition: at the top concentration. From the text:
Many diseases have some form of oxidative stress injury and ties to inflammation, causing a host of problems for the patient. The antioxidant response element (ARE) plays an important role in alleviating the harmful effects of oxidative stress. The antioxidant response element (ARE) is a transcriptional regulatory element involved in the activation of genes coding for a number of antioxidant proteins and detoxifying enzymes. These enzymes work in concert to protect tissues from oxidative insults and chemical toxicities in human hepatocytes and immune cells. The protective effects of ARE activation are primarily triggered through Nrf2 (NF-E2-related factor) binding to and activating AREs. It is known that Nrf2 controls the production of over 250 antioxidant and detoxification proteins (Hu et al., 2006), thereby protecting tissues by increasing cellular antioxidant content and suppressing inflammatory signaling pathways. The transcription factor Nrf2 is a central link between oxidative chemicals, such as phenolic antioxidants and electrophilic compounds, and the activation of ARE. Nrf2 levels are constitutively low as a consequence of its interaction with Keap1, which targets its degradation (Zipper and Mulcahy, 2002). Electrophiles react with key cysteine residues in Keap1, releasing Nrf2 and allowing its translocation to the nucleus. Once within the nucleus, Nrf2 complexes with coactivators such as p300, and binds to the AREs to induce gene transcription of cytoprotective enzymes, resulting in the prevention of toxicity. Activation of Nrf2 protects tissues by increasing cellular antioxidant content and suppressing inflammatory signaling pathways. Identifying novel and potent Nrf2 activators by using the AREc32 cell line to detect ARE activation by small molecules will lead to the identification and development of probes to study protective pathways in multiple tissues. These specific probes are essential to study the ARE pathway, and eventually to determine whether this pathway does activate genes that could protect against a host of diseases, including cardiovascular diseases, obesity, diabetes, Alzheimer's, and Parkinson's disease.
This project's aim is to identify novel and potent Nrf2 activators by using the AREc32 cell line to detect ARE activation by small molecules, which will lead to the identification and development of probes to study the ARE pathway. In this counter assay, we aim to identify false positive as identified from this primary assay using an FLuc assay with an inhibiting read-out.
NIH Chemical Genomics Center [NCGC]
NIH Molecular Libraries Probe Centers Network [MLPCN]
Assay Submitter (PI): Curtis Klaassen, University of Kansas Medical Center
Assess whether an activator in the primary assay potentially causes such activation by inhibitor-induced stabilization of the firefly luciferase reporter enzyme by determining whether it inhibits firefly luciferase in the presence of Km concentrations of its substrates (ATP and D-luciferin).
`O=C(Nc1nc2c(Cl)cccc2s1)c1ccc([N+](=O)[O-])o1`: the Potency is 10.7 µM (active).
With `O=C1c2cccc3cccc(c23)C(=O)N1CCCN(C(=O)c1cccs1)c1cccc(F)c1`, the “activity, negative = inhibition” value is 5.37%.
For the molecule `Cc1ccnc(SCC(=O)c2ccc(Br)cc2)c1C#N`, the Potency was 6.01 µM (active).
As to `Cc1nn2c(-c3ccco3)nnc2c2ccccc12`, the Potency is 16.9 µM (active).
For the molecule `COC(=O)c1ccccc1NC(=O)c1cc(-c2ccco2)on1`, the “activity, negative = inhibition” value is -22.9%.
As for `COc1ccc(OC)c(/C=C(\C#N)c2nc(-c3ccc(F)cc3)cs2)c1`, the “activity, negative = inhibition” value is -25.1%.
With `COn1c(=O)c(-c2cccc(Br)c2)[n+]([O-])c2ccccc21`, the “activity, negative = inhibition” value is 1.19%.
The same measure, in the same setting: under `COc1ccc(Br)cc1/C=N/Nc1ccccn1` stands -22.8%.
Turning to `O=C(Nc1cccn2ncnc12)c1cccc(C(F)(F)F)c1`, the “activity, negative = inhibition” value was -23.6%.
For the molecule `Cn1c(SCC(=O)N/N=C/C=C\c2ccccc2[N+](=O)[O-])nc2ccccc21`, the “activity, negative = inhibition” value is -28.9%.
Consider `O=C1C2C(C(=O)N1/N=C/c1ccc([N+](=O)[O-])o1)C1C=CC2C12CC2` (centres undefined), for which the “activity, negative = inhibition” value is -17.2%.
Regarding `COc1ccccc1C(=O)O/N=C(\N)c1ccc(Cl)cc1`, the Potency is 3.38 µM (active).
On to `FC(F)(F)c1ccccc1Cc1c(-c2ccccc2)nc2c3ccccc3ccn12`, for which the Potency is 5.36 µM (active).
Same read-out and setting: under `CCn1c(NC(=O)c2ccccc2)nc2ccccc21` stands 9.53 µM (active).
Regarding `O=C(CCN1C(=O)c2cccc3cccc(c23)C1=O)Nc1ccon1`, the “activity, negative = inhibition” value is -23.6%.
For `O=C1Nc2cccnc2N(C(=O)CCl)c2ccccc21`, the “activity, negative = inhibition” value is -2.21%.
On to `S=c1[nH]nc(-c2ccco2)n1/N=C/C(Cl)=C/c1ccccc1`, for which the Potency was 13.5 µM (active).
As for `CSc1ccc(-c2cc(=O)c3ccccc3o2)cc1`, the Potency was 1.2 µM (active).
As for `CC(=O)Nc1ccc(S(=O)(=O)c2ccnc3cc(Cl)ccc23)cc1`, the “activity, negative = inhibition” value was -10.5%.
On to `Cc1csc2c(=O)sc(NC(=O)c3ccc(F)cc3Cl)nc12`, for which the “activity, negative = inhibition” value is 0.172%.
Consider `Oc1ccccc1Nc1nc2ccccc2n2nnnc12`, for which the Potency was 10.7 µM (active).
Consider `CN(C)c1oc(/C=C/c2ccccc2)nc1C#N`, for which the Potency is 8.49 µM (active).
As for `COc1ccccc1Cc1c(-c2ccco2)nc2ccc(Cl)cn12`, the Potency is 2.39 µM (active).
In the case of `O=C1/C(=C/c2ccccc2O)SC(=S)N1Cc1cccnc1`, the Potency is 16.9 µM (active).
For the molecule `Cc1noc(C)c1-c1ccc2ncnc(NCC3CCCCN3C)c2c1` (centres undefined), the “activity, negative = inhibition” value was 8.17%.
As to `Oc1ccc(NCc2cccc(OCc3ccc(F)cc3)c2)cc1`, the Potency is 3.38 µM (active).
`O=[N+]([O-])c1cccc(-c2cnc3ccccc3n2)c1`: the “activity, negative = inhibition” value was -28.7%.
`Cc1nc(NCc2ccco2)nc2c1C(=O)CC(C)C2` (centres undefined): the “activity, negative = inhibition” value is 3.45%.
Consider `O=C(NC(=S)Nc1cnc2ccccc2c1)c1ccccc1`, for which the Potency was 3.38 µM (active).
As to `Clc1ccc(/C=C/c2ncc3ccccn23)cc1`, the Potency was 1.51 µM (active).
Consider `CNC(=O)C1CCN(S(=O)(=O)c2c(C)noc2/C=C/c2ccccc2F)CC1`, for which the “activity, negative = inhibition” value was 3.63%.
For `Cc1csc(NC(=O)/C=C/c2ccco2)n1`, the Potency was 3.01 µM (active).
For `CS(=O)(=O)c1nc(S(=O)(=O)c2ccc(Cl)cc2)c(N2CCOCC2)s1`, the “activity, negative = inhibition” value is 0.161%.
Take `Oc1[nH]c2ccccc2c1N=NC(=S)N1CCOCC1`: the Potency was 9.53 µM (active).
In the case of `O=C(NCC1CCCO1)c1ccc([N+](=O)[O-])o1` (centres undefined), the “activity, negative = inhibition” value was -0.921%.
In the case of `CCn1c(=N)n(CC(=O)c2ccco2)c2ccccc21`, the “activity, negative = inhibition” value was 5.63%.
Consider `CS(=O)(=O)c1nc(S(=O)(=O)c2ccc(Cl)cc2)c(N2CCC3(CC2)OCCO3)s1`, for which the “activity, negative = inhibition” value is -1.6%.
`c1ccc(Cn2ncc3c(NCc4ccco4)ncnc32)cc1`: the “activity, negative = inhibition” value is 3.05%.
As for `O=C(Oc1ccccc1/C=C\C(=O)c1cc2ccccc2o1)c1ccccc1`, the Potency is 1.07 µM (active).
In the case of `C=C(C)CNC(=S)N/N=C(\C)c1ccc(Cl)s1`, the “activity, negative = inhibition” value was -4.5%.
Same read-out and setting: under `O=C1C=C(C#Cc2ccccc2)C[C@@H](c2ccc(F)cc2)C1` stands -5.22%.
Take `N#Cc1c(-c2ccco2)cc(-c2ccc(F)cc2)nc1N`: the Potency is 5.36 µM (active).
In the case of `O=C(/C=C/c1ccco1)NC(=S)Nc1ccccc1N1CCCC1`, the “activity, negative = inhibition” value is -27.1%.
Turning to `N/C(=N\OC(=O)/C=C/c1ccccc1)c1cccnc1`, the Potency is 5.36 µM (active).
Consider `COc1ccc(-c2csc3nc(-c4cccnc4)nc(Cl)c23)cc1OC`, for which the Potency was 12 µM (active).
On to `CCOc1cc2c(c3c1C(c1ccccc1)N(S(=O)(=O)c1ccc(C)cc1)C3)C(=O)C=CC2=O` (centres undefined), for which the Potency was 0.601 µM (active).
Take `CCOc1c(Br)cc(C(N)=O)cc1OCc1ccccc1`: the “activity, negative = inhibition” value was 0.994%.
Turning to `O=C(Nc1ccccc1)c1cc([N+](=O)[O-])ccc1Cl`, the “activity, negative = inhibition” value was 7.81%.
Regarding `COC(=O)c1c(NC(=O)c2ccccc2)sc(C(N)=O)c1C`, the “activity, negative = inhibition” value is -0.933%.
As to `Cc1nc([N+](=O)[O-])c(Br)n1Cc1ccccc1`, the “activity, negative = inhibition” value was 2.06%.
As to `Cc1ccc(Sc2cnn(-c3ccccc3)c(=O)c2Cl)cc1`, the “activity, negative = inhibition” value was 0.573%.
In the case of `CCOC(=O)CCn1c(=O)c2cccn2c2cccnc21`, the “activity, negative = inhibition” value is -1.77%.
For the molecule `CCCn1nc([N+](=O)[O-])c(C(C#N)c2nc3ccccc3s2)c(Cl)c1=O` (centres undefined), the Potency is 12 µM (active).
`O=C(O)c1ccc(-n2ncc(Cl)c(Cl)c2=O)cc1`: the “activity, negative = inhibition” value was 4.91%.

Values taken from PubChem BioAssay AID651597 (National Center for Advancing Translational Sciences (NCATS), 2012).
